Measurements taken from PubChem BioAssay AID1159580 (chemical genetic matrix, 2015).
Values joined by “and” are separate entries in the source; they are usually repeats but may differ in a detail not shown here. Identical values can stand only once. Out of some 5,500 compounds screened, about 2,000 (36%) were called active. Not shown: some 18% with an inconclusive outcome. No stated cut-off is given here; in the data, active means normalized growth mostly below about 0.91 (no sharp cut-off); inconclusive means no clear call, values can overlap the other calls; inactive means mostly above about 0.92. The list shows a part of the results.

Test: chemical genetic growth profiling, strain panel (AID 1159580);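 further: tested at 20 µM; growth read once vehicle control cultures reached saturation at 30 °C; 1 = growth at the plate median or of vehicle wells; lower values mean less growth of the strain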
Conditions: S. cerevisiae deletion strains, growth OD

Measured: normalized growth

O=c1[nH]oc2c1CCNC2
inactive: locus YAL013W, strain DEP1, hits give low values 1 and 1.01 | locus YAL021C, strain ccr4, hits give low values 1.01 | locus YAL026C, strain drs2, hits give low values 1.01 | locus YAL030W, strain snc1, hits give low values 0.998 | locus YAL040C, strain CLN3, hits give low values 0.99 | locus YBL061C, strain skt5, hits give low values 1 | locus YBR009C, strain hhf1, hits give low values 0.987 | locus YBR021W, strain FUR4, hits give low values 1.01 | locus YBR023C, strain chs3, hits give low values 0.998 | locus YBR171W, strain sec66, hits give low values 0.985 | locus YBR229C, strain ROT2, hits give low values 1 | locus YBR231C, strain swc5, hits give low values 0.976 | locus YBR279W, strain paf1, hits give low values 1.01 | locus YCL011C, strain gbp2, hits give low values 1.01 | locus YCL016C, strain dcc1, hits give low values 1 | locus YCL029C, strain bik1, hits give low values 0.97 | locus YCL061C, strain MRC1 (second series), hits give low values 1 | locus YCL069W, strain vba3, hits give low values 1 | locus YCR088W, strain abp1, hits give low values 0.999 | locus YDL005C, strain med2, hits give low values 1 | locus YDL035C, strain GPR1, hits give low values 0.999 | locus YDL040C, strain nat1, hits give low values 0.992 | locus YDL074C, strain BRE1, hits give low values 1.04 | locus YDL101C, strain DUN1, hits give low values 1.01 | locus YDL134C, strain PPH21, hits give low values 1.01 | locus YDL185W, strain tfp1, hits give low values 0.964 | locus YDL192W, strain arf1, hits give low values 0.976 | locus YDR001C, strain nth1, hits give low values 0.996 | locus YDR069C, strain doa4, hits give low values 0.993 | locus YDR101C, strain arx1, hits give low values 0.997 | locus YDR137W, strain rgp1, hits give low values 1.02 | locus YDR150W, strain NUM1, hits give low values 0.996 and 0.999 | locus YDR159W, strain sac3, hits give low values 0.973 | locus YDR162C, strain NBP2, hits give low values 1.02 | locus YDR195W, strain ref2 0.947 | locus YDR297W, strain sur2, hits give low values 1.01 | locus YDR318W, strain mcm21, hits give low values 0.966 | locus YDR334W, strain swr1, hits give low values 1 | locus YDR335W, strain msn5, hits give low values 1 | locus YDR363W, strain ESC2, hits give low values 1.01 | locus YDR388W, hits give low values 0.986 | locus YDR392W, strain spt3, hits give low values 1.01 | locus YDR502C, strain sam2, hits give low values 1 | locus YEL003W, strain gim4, hits give low values 0.998 | locus YEL037C, strain rad23, hits give low values 0.999 | locus YEL061C, strain CIN8 (second series), hits give low values 0.998 | locus YEL061C, strain CIN8, hits give low values 0.999 | locus YER002W, strain NOP16, hits give low values 1 | locus YER015W, strain faa2, hits give low values 1.01 | locus YER016W, strain bim1, hits give low values 1 | locus YER110C, hits give low values 0.967 | locus YER111C, strain swi4, hits give low values 0.994 | locus YER155C, strain BEM2 (second series), hits give low values 0.978 | locus YER155C, strain BEM2, hits give low values 0.998 | locus YER167W, strain BCK2, hits give low values 0.973 | locus YFR010W, strain ubp6, hits give low values 1.01 | locus YGL078C, strain dbp3, hits give low values 0.994 | locus YGL086W, strain mad1, hits give low values 0.963 | locus YGL167C, strain pmr1, hits give low values 0.999 | locus YGL173C, strain kem1, hits give low values 1.01 | locus YGL227W, strain vid30, hits give low values 0.994 | locus YGL240W, strain doc1, hits give low values 0.988 | locus YGL248W, strain PDE1, hits give low values 1 | locus YGL253W, strain hxk2, hits give low values 1.02 | locus YGR078C, strain PAC10, hits give low values 1.03 and 0.994 | locus YGR135W, strain pre9, hits give low values 1.01 | locus YGR229C, strain SMI1, hits give low values 1.03 | locus YGR252W, strain gcn5, hits give low values 0.97 | locus YHR013C, strain ard1, hits give low values 0.998 | locus YHR027C, strain rpn1, hits give low values 1.01 | locus YHR030C, strain SLT2, hits give low values 0.992 and 1.01 | locus YHR079C, strain IRE1 (second series), hits give low values 1 | locus YHR079C, strain IRE1, hits give low values 1.03 | locus YHR094C, strain hxt1, hits give low values 0.973 | locus YHR129C, strain ARP1, hits give low values 1 | locus YHR142W, strain chs7, hits give low values 1.03 | locus YHR200W, strain rpn10, hits give low values 0.975 | locus YIL066C, strain RNR3, hits give low values 1.01 | locus YIL073C, strain SPO22, hits give low values 0.902 | locus YIL125W, strain kgd1, hits give low values 0.987 | locus YIR030C, strain dcg1, hits give low values 0.982 | locus YJL092W, strain hpr5, hits give low values 0.998 | locus YJL095W, strain BCK1 (second series), hits give low values 0.999 | locus YJL095W, strain BCK1, hits give low values 1.06 and 1.02 | locus YJL115W, strain asf1, hits give low values 1.01 | locus YJL129C, strain trk1, hits give low values 1 | locus YJL134W, strain LCB3, hits give low values 0.994 | locus YJL154C, strain vps35, hits give low values 0.995 | locus YJL164C, strain tpk1, hits give low values 1 | locus YJL166W, strain qcr8, hits give low values 0.965 | locus YJL168C, strain set2, hits give low values 0.988 | locus YJL187C, strain SWE1 (second series), hits give low values 1.02 | locus YJR043C, strain POL32, hits give low values 0.987 | locus YJR066W, strain TOR1, hits give low values 0.921 | locus YJR075W, strain HOC1, hits give low values 1.08
